From PubChem BioAssay (EPA / NIEHS) come the findings set out here.

Conditions in all cases: mRNA level, 48 h; actives raise or lower the signal
Read-out in assay [1]: adenosine kinase (ADK) gene, ADK (gene 132)
Nature of the assay: LTEA_HepaRG_ADK: Life Technologies and Expression Analysis (LTEA) Assay for adenosine kinase (ADK) gene using HepaRG (AID 2283471). Summed up:
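Read-out is ADK transcript level measured by qRT-PCR and normalised to three housekeeping genes. Cells are human HepaRG, dosed for 48 h at up to 100 uM in 0.5% DMSO. Gain or loss of signal is fitted against DMSO controls.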

Read-out in assay [2]: Alpha-fetoprotein (AFP) gene, AFP (gene 174)
Nature of the assay: LTEA_HepaRG_AFP: Life Technologies and Expression Analysis (LTEA) Assay for Alpha-fetoprotein (AFP) gene using HepaRG (AID 2283472). Summed up:
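AFP transcript measured by TaqMan qRT-PCR with three housekeeping genes for normalization, after 48 h chemical treatment of HepaRG cells (top 100 uM, half-log steps, 0.5% DMSO). Gain or loss fitted against vehicle.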

Read-out in assay [3]: BCL2L11 (gene 10018)
Description: LTEA_HepaRG_BCL2L11: Life Technologies and Expression Analysis (LTEA) Assay for Bcl-2 (BCL2L11) gene using HepaRG (AID 2283473). Summed up: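 Differentiated human HepaRG cells were exposed 48 h in serum-free induction medium to eight half-log concentrations up to 100 uM in 0.5% DMSO, in duplicate. BCL2L11 mRNA was quantified by TaqMan qRT-PCR, normalized to ACTB, GAPDH and POLR2A; induction or repression fitted versus DMSO.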

Read-out in assay [4]: Apolipoprotein A-V (APOA5) gene, APOA5 (gene 116519)
Description: LTEA_HepaRG_APOA5: Life Technologies and Expression Analysis (LTEA) Assay for Apolipoprotein A-V (APOA5) gene using HepaRG (AID 2283474). The method, boiled down: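 Differentiated HepaRG cells in serum-free induction medium, exposed 48 h in duplicate to eight half-log concentrations topping at 100 uM (0.5% DMSO). APOA5 mRNA by Fluidigm TaqMan qRT-PCR, normalized to ACTB, GAPDH and POLR2A; bidirectional fit versus DMSO.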

Read-out in assay [5]: Bcl-2 (BID) gene, BID (gene 637)
Description: LTEA_HepaRG_BID: Life Technologies and Expression Analysis (LTEA) Assay for Bcl-2 (BID) gene using HepaRG (AID 2283476). The method, boiled down: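 Duplicate 48 h treatments of HepaRG cells in serum-free induction medium spanned 100 uM downward in half-log steps, 0.5% DMSO. Transcript change quantified by qRT-PCR against three housekeeping genes, fitted up or down versus DMSO.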

Read-out in assay [6]: Cytochrome P450 (CYP24A1), CYP24A1 (gene 1591)
Nature of the assay: LTEA_HepaRG_CYP24A1: Life Technologies and Expression Analysis (LTEA) Assay for Cytochrome P450 (CYP24A1) using HepaRG (AID 2283478). The method, boiled down: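 HepaRG cells plated 48 h, then exposed in duplicate in serum-free induction medium for 48 h to 8-point half-log series from 100 uM in 0.5% DMSO. CYP24A1 mRNA by Fluidigm qRT-PCR, normalized to ACTB, GAPDH, POLR2A; bidirectional fit versus DMSO.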

Read-out in assay [7]: Cytochrome P450 (CYP1A2), CYP1A2 (gene 1544)
Nature of the assay: LTEA_HepaRG_CYP1A2: Life Technologies and Expression Analysis (LTEA) Assay for Cytochrome P450 (CYP1A2) using HepaRG (AID 2283479). The method, boiled down:
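Differentiated human HepaRG cells in serum-free induction medium exposed 48 hours in duplicate to 8 half-log concentrations from 100 uM, 0.5% DMSO. CYP1A2 mRNA quantified by qRT-PCR, normalized to ACTB, GAPDH and POLR2A; bidirectional fitting versus DMSO.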

Read-out in assay [8]: cysteine-aspartic acid protease (CASP8), CASP8 (gene 841)
Nature of the assay: LTEA_HepaRG_CASP8: Life Technologies and Expression Analysis (LTEA) Assay for cysteine-aspartic acid protease (CASP8) using HepaRG (AID 2283480). The method, boiled down: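 qRT-PCR readout of CASP8 mRNA, normalized to three housekeeping genes, after 48 h chemical exposure of HepaRG cells; 8-point half-log series, top 100 uM, 0.5% DMSO vehicle. Bidirectional curve fitting against DMSO baseline.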

Read-out in assay [9]: Cytochrome P450 (CYP2B6), CYP2B6 (gene 1555)
Nature of the assay: LTEA_HepaRG_CYP2B6: Life Technologies and Expression Analysis (LTEA) Assay for Cytochrome P450 (CYP2B6) using HepaRG (AID 2283481). Summed up: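 Differentiated human HepaRG cells in serum-free induction medium, dosed in duplicate for 48 h over 8 half-log concentrations topping at 100 uM (0.5% DMSO). CYP2B6 mRNA measured by TaqMan qRT-PCR, normalized to ACTB, GAPDH, POLR2A; bidirectional fit versus DMSO.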

Read-out in assay [10]: Cytochrome P450 2C19 (Homo sapiens) (UniProt P33261)
Description: LTEA_HepaRG_CYP2C19: Life Technologies and Expression Analysis (LTEA) Assay for CYP2C19 using HepaRG (AID 2283482). Summed up: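 Differentiated HepaRG cells in serum-free induction medium exposed 48 h in duplicate, 8 concentrations from 100 uM by half-log steps in 0.5% DMSO. CYP2C19 mRNA measured by TaqMan qRT-PCR, normalized to ACTB, GAPDH, POLR2A. Bidirectional fit versus DMSO.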

Read-out in assay [11]: CYP2C8 (gene 1558)
Nature of the assay: LTEA_HepaRG_CYP2C8: Life Technologies and Expression Analysis (LTEA) Assay for CYP2C8 using HepaRG (AID 2283483). The method, boiled down:
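HepaRG (human liver line), 48 h chemical exposure, 8-pt half-log series from 100 uM, 0.5% DMSO vehicle. Readout: CYP2C8 transcript by qRT-PCR, housekeeping-normalized. Bidirectional fit vs DMSO baseline.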

Read-out in assay [12]: CYP2C9 (gene 1559)
Nature of the assay: LTEA_HepaRG_CYP2C9: Life Technologies and Expression Analysis (LTEA) Assay for CYP2C9 using HepaRG (AID 2283484). The method, boiled down:
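HepaRG, 48 h dosing, 8-pt half-log series, top 100 uM, 0.5% DMSO vehicle. Read-out: CYP2C9 transcript by TaqMan qRT-PCR, housekeeping-normalized (ACTB/GAPDH/POLR2A). Gain or loss fitted vs DMSO baseline.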

Read-out in assay [13]: CYP2E1 (gene 1571)
Nature of the assay: LTEA_HepaRG_CYP2E1: Life Technologies and Expression Analysis (LTEA) Assay for CYP2E1 using HepaRG (AID 2283485). The method, boiled down:
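CYP2E1 transcript measured by Fluidigm qRT-PCR against three housekeeping genes in human HepaRG cells treated 48 h (top 100 uM, half-log steps, 0.5% DMSO vehicle). Gain or loss fitted relative to DMSO baseline.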

Read-out in assay [14]: CYP4A11 (gene 1579)
Description: LTEA_HepaRG_CYP4A11: Life Technologies and Expression Analysis (LTEA) Assay for CYP4A11 using HepaRG (AID 2283486). The method, boiled down: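 Differentiated HepaRG cells, 48 h after plating, exposed in duplicate for 48 h to 8 half-log concentrations up to 100 uM in 0.5% DMSO in serum-free induction medium. CYP4A11 mRNA measured by TaqMan qRT-PCR, normalized to ACTB, GAPDH and POLR2A.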

Read-out in assay [15]: Cytochrome P450 3A4 (Homo sapiens) (UniProt P08684)
Description: LTEA_HepaRG_CYP3A4: Life Technologies and Expression Analysis (LTEA) Assay for CYP3A4 using HepaRG (AID 2283487). The method, boiled down: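 HepaRG, 48 h exposure, 8-pt CRC from 100 uM (half-log), 0.5% DMSO, duplicates; serum-free induction medium. Readout: CYP3A4 mRNA, qRT-PCR, ACTB/GAPDH/POLR2A normalization. Bidirectional fit vs DMSO.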

Read-out in assay [16]: DNA damage-inducible transcript 3 (DDIT3), DDIT3 (gene 1649)
Nature of the assay: LTEA_HepaRG_DDIT3: Life Technologies and Expression Analysis (LTEA) Assay for DNA damage-inducible transcript 3 (DDIT3) using HepaRG (AID 2283488). Summed up: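 DDIT3 transcript was quantified by qRT-PCR with ACTB/GAPDH/POLR2A normalization after 48 h chemical treatment of differentiated HepaRG cells in 0.5% DMSO. Dosing was eight-point, half-log, top 100 uM, duplicate wells. Curves fitted bidirectionally versus DMSO.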

Read-out in assay [17]: Pro-epidermal growth factor (Homo sapiens) (UniProt P01133)
Description: LTEA_HepaRG_EGF: Life Technologies and Expression Analysis (LTEA) Assay for Epidermal growth factor (EGF) using HepaRG (AID 2283489). The method, boiled down:
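HepaRG cells (~100,000/well, 48 h pre-culture) exposed in duplicate for 48 h in serum-free induction medium to 8 half-log concentrations up to 100 uM in 0.5% DMSO. EGF mRNA by qRT-PCR, normalized to ACTB/GAPDH/POLR2A; bidirectional fit versus DMSO.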

Read-out in assay [18]: Apoptosis regulator Bcl-2 (Homo sapiens) (UniProt P10415)
Description: LTEA_HepaRG_BCL2: Life Technologies and Expression Analysis (LTEA) Assay for Bcl-2 gene using HepaRG (AID 2283475). Summed up:
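qRT-PCR of BCL2 transcript, normalized to three housekeeping genes (ACTB, GAPDH, POLR2A), after 48 h chemical exposure of HepaRG cells; concentrations top 100 uM with half-log dilutions, 0.5% DMSO vehicle, duplicates; changes up or down fitted relative to vehicle.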

Read-out in assay [19]: Bcl-2 (BAX) gene, BAX (gene 581)
Description: LTEA_HepaRG_BAX: Life Technologies and Expression Analysis (LTEA) Assay for Bcl-2 (BAX) gene using HepaRG (AID 2283470). The method, boiled down: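 Gene expression measured by Fluidigm qRT-PCR with three housekeeping genes for normalisation. HepaRG cells, plated 48 h beforehand, treated 48 h at up to 100 uM (8-point, half-log) in 0.5% DMSO. Bidirectional fitting versus DMSO.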

Where “and” joins values, the source holds several entries; their conditions need not be identical. Identical values can stand only once. More than one record can exist for a structure, and the calls need not agree. Calls of active or inactive are those of the source. How the source made its calls: active means hit-call score of the fitted dose curve at least 0.9, where 1 is the maximum; inactive means score below 0.9.

Cytochrome P450 2C19 (Homo sapiens), sequence (P33261 whole entry, looked up): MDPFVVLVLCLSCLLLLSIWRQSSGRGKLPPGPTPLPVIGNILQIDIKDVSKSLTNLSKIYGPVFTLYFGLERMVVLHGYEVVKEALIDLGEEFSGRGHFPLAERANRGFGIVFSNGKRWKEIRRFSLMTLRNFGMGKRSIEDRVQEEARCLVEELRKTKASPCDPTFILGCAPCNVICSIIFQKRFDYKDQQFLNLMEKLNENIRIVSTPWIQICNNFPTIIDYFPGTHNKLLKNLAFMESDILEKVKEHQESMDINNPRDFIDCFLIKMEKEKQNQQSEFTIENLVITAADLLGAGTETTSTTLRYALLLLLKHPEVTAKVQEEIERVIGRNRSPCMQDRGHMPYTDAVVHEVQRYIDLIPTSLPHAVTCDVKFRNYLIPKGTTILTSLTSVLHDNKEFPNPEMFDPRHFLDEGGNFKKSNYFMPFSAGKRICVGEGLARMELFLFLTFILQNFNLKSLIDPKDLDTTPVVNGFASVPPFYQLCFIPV
Cytochrome P450 3A4 (Homo sapiens), sequence (P08684 whole entry, looked up): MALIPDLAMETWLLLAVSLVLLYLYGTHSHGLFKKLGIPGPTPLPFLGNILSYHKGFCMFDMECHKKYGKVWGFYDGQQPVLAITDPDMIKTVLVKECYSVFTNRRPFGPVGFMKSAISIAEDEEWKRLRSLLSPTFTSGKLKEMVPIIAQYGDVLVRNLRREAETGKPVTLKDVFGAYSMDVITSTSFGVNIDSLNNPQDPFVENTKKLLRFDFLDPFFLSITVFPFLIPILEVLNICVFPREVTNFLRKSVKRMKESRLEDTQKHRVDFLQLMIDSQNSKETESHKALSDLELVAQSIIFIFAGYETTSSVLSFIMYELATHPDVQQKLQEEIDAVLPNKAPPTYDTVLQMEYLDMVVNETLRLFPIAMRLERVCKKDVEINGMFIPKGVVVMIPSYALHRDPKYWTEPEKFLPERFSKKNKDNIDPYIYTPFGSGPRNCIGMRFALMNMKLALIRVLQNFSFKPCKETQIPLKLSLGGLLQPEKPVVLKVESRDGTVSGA
Apoptosis regulator Bcl-2 (Homo sapiens), sequence (P10415 whole entry, looked up): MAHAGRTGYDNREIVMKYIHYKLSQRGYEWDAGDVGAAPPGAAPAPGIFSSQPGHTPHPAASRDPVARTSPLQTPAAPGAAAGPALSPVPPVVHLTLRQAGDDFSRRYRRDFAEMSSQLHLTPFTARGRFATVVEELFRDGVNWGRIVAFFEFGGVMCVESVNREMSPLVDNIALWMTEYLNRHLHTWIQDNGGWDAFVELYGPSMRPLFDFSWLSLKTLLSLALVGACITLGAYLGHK

As a reminder, the AC50 is the concentration giving half of the maximal activity seen. For the molecule `O=C(NC(=O)c1c(F)cccc1F)Nc1ccc(OC(F)(F)C(F)OC(F)(F)F)c(Cl)c1` (stereo unspecified), the molecule was classed as inactive in assay [1], in assay [2], in assay [3], in [4], in [5] and in assay [6]. Besides, the molecule was classed as inactive in assay [8], in assay [9], in assay [10], in assay [11], in assay [12] and in assay [13]. The result in [14], in assay [15], in [16] and in assay [17] was inactive. For the same molecule, in assay [7], the AC50 is 12.3 µM (active).
For `ClC1C(Cl)C(Cl)C(Cl)C(Cl)C1Cl` (stereo unspecified), the molecule was called inactive in assay [1], in [2], in [3], in assay [5], in assay [6] and in assay [8]. Besides, the call in assay [11], in assay [12], in assay [14], in assay [16] and in assay [17] was inactive. Moreover, the AC50 in assay [2] was 19.5 µM (active); in assay [9], 758 nM (active) and 392 nM (active); in [10], 1.1 µM (active) and 1.12 µM (active); in [11] it was 0.418 µM (active); in [12], 1.93 µM (active); in assay [13], 22.3 µM (active) and 5.02 µM (active). Further, the AC50 is 12.6 µM (active) in [14] and 1.92 µM (active) in assay [17].
With `CC(C)(C)C(O)/C(=C\c1ccc(Cl)cc1Cl)n1cncn1` (stereo unspecified), the molecule was classed as inactive in assay [1], in assay [5], in [6], in assay [12] and in [17]. The AC50 in [2] is 19.8 µM (active); in [3], 79.8 µM (active); in [4], 25.3 µM (active); in assay [18], 21.8 µM (active); in assay [8], 80.6 µM (active); in assay [9] it was 0.748 µM (active). The half-maximal activity concentration (AC50) is 4.01 µM (active) in assay [10]; 3.88 µM (active) in assay [11]; 12.9 µM (active) in assay [13]; 21.9 µM (active) in assay [14]; 84.5 µM (active) in [15]; 29.4 µM (active) in [16].
On to `O=S1OCC2C(CO1)C1(Cl)C(Cl)=C(Cl)C2(Cl)C1(Cl)Cl` (stereo unspecified), for which the molecule was classed as inactive in assay [1], in [3], in assay [5], in [6], in assay [8] and in assay [17]. Further, the AC50 was 50 µM (active) in [2]; 84.7 µM (active) in assay [18]; 90.1 µM (active) in assay [9]; 89.2 µM (active) in [10]; 81.1 µM (active) in assay [11]; 82.4 µM (active) in assay [12]. For the same molecule, the AC50 in assay [13] was 55.7 µM (active); in assay [14], 62.6 µM (active); in [15] it was 11.7 µM (active); in [16] it was 80 µM (active).
For the molecule `C[C@H]1[C@H](c2ccc(Cl)cc2)SC(=O)N1C(=O)NC1CCCCC1`, the call in [1], in assay [5], in [6], in assay [8] and in assay [17] was inactive. Moreover, the AC50 was 36.7 µM (active) in assay [2]; 67.2 µM (active) in [3]; 36.8 µM (active) in assay [4]; 81.7 µM (active) in [9]; 89 µM (active) in assay [10]; 77.8 µM (active) in [11]. For the same molecule, the AC50 in [12] is 78.6 µM (active); in assay [13], 32.5 µM (active); in assay [14] it was 40.4 µM (active); in [15], 90 µM (active); in assay [16] it was 72.3 µM (active).
Regarding `CNC(=O)Oc1ccccc1OC(C)C`, the call in assay [19], in assay [1], in [2], in [3], in assay [5] and in [6] was inactive. The call in [8], in assay [10], in [11], in assay [12], in assay [14] and in [16] was inactive. For the same molecule, in assay [17], the call was inactive. For the same molecule, the AC50 in [9] was 3.17 µM (active); in assay [13], 22.2 µM (active); in [15], 0.594 µM (active).
